Reference: ChEMBL document CHEMBL3988442, “University of Dundee, Small-Polar-MMV Screening Library” (2021)

Molecular target: T1, Aspartate--tRNA(Asp/Asn) ligase (Mycobacterium tuberculosis (strain ATCC 25618 / H37Rv)) (UniProt P9WFW3)
T1 sequence (whole entry): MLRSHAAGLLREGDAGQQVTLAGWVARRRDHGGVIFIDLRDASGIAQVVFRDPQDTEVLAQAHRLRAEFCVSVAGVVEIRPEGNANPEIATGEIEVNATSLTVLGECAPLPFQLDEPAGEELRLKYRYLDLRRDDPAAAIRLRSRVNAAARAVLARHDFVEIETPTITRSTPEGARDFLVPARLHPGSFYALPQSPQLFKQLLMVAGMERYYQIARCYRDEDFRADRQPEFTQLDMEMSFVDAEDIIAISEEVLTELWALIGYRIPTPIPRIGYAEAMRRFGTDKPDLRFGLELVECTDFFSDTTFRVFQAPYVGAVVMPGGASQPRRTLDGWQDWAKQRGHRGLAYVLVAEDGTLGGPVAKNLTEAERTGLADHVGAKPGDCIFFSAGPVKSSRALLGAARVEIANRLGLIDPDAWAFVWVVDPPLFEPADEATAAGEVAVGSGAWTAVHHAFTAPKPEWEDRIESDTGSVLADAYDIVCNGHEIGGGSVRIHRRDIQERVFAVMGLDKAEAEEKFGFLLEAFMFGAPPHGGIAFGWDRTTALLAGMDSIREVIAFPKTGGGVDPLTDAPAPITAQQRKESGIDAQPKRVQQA
Assay: Assay for Asp RNA synthetase-1 from Mycobacterium tuberculosis
Type: functional
Design: scale not given: in the data most compounds retested in dose-response had high values
Details: 30 µM

For COCCN1CC[C@]2(CN(C(=O)c3cccs3)C[C@H]2C)C1=O, which Percent Effect is on record?
The Percent Effect was 1.59%.

With Cn1cnnc1C1CCCN(C(=O)NCc2ccc3c(c2)OCO3)C1 (stereo not given) as the compound, how does the Percent Effect read?
The Percent Effect was -2.83%.

How did the Percent Effect turn out when Cn1cnnc1S(=O)(=O)C1CCN(S(=O)(=O)c2c(Cl)cccc2Cl)CC1 was run?
The Percent Effect was -0.575%.

For Cn1ccc(C(=O)NC2CCC23CCN(Cc2cccnc2)CC3)c1 (stereo not given), which Percent Effect is on record?
Its Percent Effect is 0.843%.

How did the Percent Effect turn out when CN(C)C(=O)[C@@H]1C[C@@H]2CCN(Cc3ccc4c(c3)OCO4)C[C@@H]2O1 was run?
The Percent Effect was -0.869%.

How did the Percent Effect turn out when COCC(=O)N1CCC2(CCN(Cc3ccccn3)CC2)CC1 was run?
Its Percent Effect is 6.21%.

COC(=O)c1cccc(NC(=O)CCn2nc(-c3cccs3)oc2=O)c1 was tested. Which Percent Effect did it give?
Its Percent Effect is 1.89%.

How did the Percent Effect turn out when O=C(CC1CCCC1)N1C[C@@H]2CCN(c3cccnc3)C[C@@H]2C1 was run?
Its Percent Effect is 2%.

How did the Percent Effect turn out when Cc1ccc(N2CCC3(CCN(C(N)=O)CC3)CC2)nn1 was run?
Its Percent Effect is 2.03%.

How did the Percent Effect turn out when Cc1cc(C)n(CC2CN(CC(=O)Nc3c(C)n[nH]c3C)CCO2)n1 (stereo not given) was run?
The Percent Effect was -0.486%.

How did the Percent Effect turn out when c1cnc(NCc2cncc3c2CCN(Cc2cccs2)C3)nc1 was run?
The Percent Effect was 3.81%.

Cc1ccccc1CN1CCC2(COCc3cnc(N(C)C)nc32)C1 (stereo not given) was tested. Which Percent Effect did it give?
Its Percent Effect is -3.4%.

Which Percent Effect does the source give for Cc1cnn(CC2CCCCN2CCn2cncn2)c1 (stereo not given) here?
Its Percent Effect is -2.34%.

How did the Percent Effect turn out when Cc1nc(N)cc(C2CN(C(=O)c3ccn(C)n3)CCO2)n1 (stereo not given) was run?
Its Percent Effect is -1.09%.

How did the Percent Effect turn out when O=C(NCc1cc[nH]n1)NCC(c1ccccc1Cl)N1CCCC1 (stereo not given) was run?
Its Percent Effect is 5.68%.

How did the Percent Effect turn out when O=C(NC1CC1)N1CCc2ncnc(-c3ccncc3)c2CC1 was run?
The Percent Effect was 5.15%.

For Cc1ccc(NC(=O)NC(C)c2nc[nH]n2)s1 (stereo not given), which Percent Effect is on record?
The Percent Effect was 3.94%.

How did the Percent Effect turn out when CN(C)S(=O)(=O)N1CCCC(c2cccc(Cc3ccccc3)n2)C1 (stereo not given) was run?
The Percent Effect was 2.78%.

With Cc1ccc(C(=O)NC(CN2CCCC2=O)c2ccccc2)c(=O)[nH]1 (stereo not given) as the compound, how does the Percent Effect read?
Its Percent Effect is -6.44%.

With CC(C)c1ncc2c(n1)CN(Cc1cccc(C#N)c1)CC2 as the compound, how does the Percent Effect read?
Its Percent Effect is 0.9%.

Cc1nn(C)c(N(C)C)c1CNCc1cccnc1-n1cncn1 was tested. Which Percent Effect did it give?
Its Percent Effect is -4.35%.

How did the Percent Effect turn out when Cc1cc(NC(=O)NCC2CCOC2)no1 (stereo not given) was run?
The Percent Effect was -7.54%.

With CS(=O)(=O)N[C@@H]1CCO[C@]2(CCN(C(=O)c3cnccn3)C2)C1 as the compound, how does the Percent Effect read?
Its Percent Effect is 4.35%.

CN(CCNC(=O)Nc1ccncc1)C1CCCCC1 was tested. Which Percent Effect did it give?
The Percent Effect was 1.25%.

With O=C(CCc1ccc(=O)[nH]n1)N1CCCC(COc2ccc(F)cc2)C1 (stereo not given) as the compound, how does the Percent Effect read?
Its Percent Effect is 3.84%.

Which Percent Effect does the source give for CCCc1noc(CN2CCCC2c2ccsc2)n1 (stereo not given) here?
Its Percent Effect is -3.91%.

With CN(C)CC(=O)N1CCC2(CC1)CN(c1ccsc1)C(=O)CO2 as the compound, how does the Percent Effect read?
Its Percent Effect is 5.4%.

Which Percent Effect does the source give for OCC1CCCN1c1cc(N2CCc3ccccc3C2)ncn1 (stereo not given) here?
Its Percent Effect is 1.24%.

With CNS(=O)(=O)Cc1ccc(CNC(=O)Nc2cccnc2)cc1 as the compound, how does the Percent Effect read?
The Percent Effect was -0.514%.

How did the Percent Effect turn out when CN(C)c1cc(CNC(=O)Nc2ccc(S(C)(=O)=O)nc2)ccn1 was run?
Its Percent Effect is -1.23%.

With CC(C)C(C(=O)N1CCC(N(C)c2cccnn2)CC1)n1cncn1 (stereo not given) as the compound, how does the Percent Effect read?
The Percent Effect was -3.21%.

For Cn1ccnc1CN1CCC2(CC1)CC(Oc1cccnc1)C2, which Percent Effect is on record?
Its Percent Effect is 0.874%.

How did the Percent Effect turn out when CCc1noc(CN2CCCC2c2noc(C3CC3)n2)n1 (stereo not given) was run?
Its Percent Effect is 0.459%.

COC(=O)C(c1cc(F)ccc1F)N(C)C(=O)c1cccnc1O (stereo not given) was tested. Which Percent Effect did it give?
The Percent Effect was -4.32%.

With O=C(NCCCNCC1CNc2ccnn2C1)c1ccccc1 (stereo not given) as the compound, how does the Percent Effect read?
Its Percent Effect is 0.0558%.

For O=C(Cn1ccc2ccccc21)NCc1ccc(C(=O)O)cc1, which Percent Effect is on record?
The Percent Effect was 5.27%.

With c1ccc(CN2CC[C@@H]3O[C@H](COCc4ccncc4)CC[C@@H]32)nc1 as the compound, how does the Percent Effect read?
Its Percent Effect is -0.574%.

Cc1cc(NC(=O)CCc2ccsc2)n(C)n1 was tested. Which Percent Effect did it give?
The Percent Effect was 1.87%.

O=C(c1cnn2c1OCCC2)N1CCN(C/C=C/c2ccccc2)CC1 was tested. Which Percent Effect did it give?
The Percent Effect was 3.28%.

O=C(CN1CCCCC1Cn1cccn1)NC1CCN(C2CC2)CC1 (stereo not given) was tested. Which Percent Effect did it give?
The Percent Effect was 1.64%.
